Results published in the supplement of paper PMC6555819.

Tests used:
Assay in all cases: PBM binding z-score (relative to random genomic background probes); higher = stronger binding; sequences stand for … in GC…GCGATTGACAGCGTAGAATGAAGG
[1] = tested on: FXR:RXRa (NR concentration 270 nM, RXRa partner concentration 90 nM)
Procedure, shortened: (§1)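 Custom Agilent 4×180K protein-binding microarrays carried double-stranded probes. Their 34-nt variable regions held direct-repeat seeds, single-nucleotide variants, half-site ablations and random human genomic background sequences. Arrays were incubated 1 h with ligand-free nuclear receptor dimers in PBS pH 7.4, 2% milk, 0.02% Triton X-100, 1 mM DTT, 0.2 mg/mL BSA and 0.4 mg/ml salmon testes DNA. Antibodies against each partner (one per run) detected binding, and scanned fluorescence was regression-normalized. Binding z-scores use random background probes as reference.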

[2] = tested on: LXRa:RXRa (NR concentration 270 nM, RXRa partner concentration 90 nM)
Procedure, shortened: as §1

[3] = tested on: LXRa homodimer (NR concentration 270 nM)
Procedure, shortened: as §1

[4] = tested on: LXRb:RXRa (NR concentration 270 nM, RXRa partner concentration 90 nM)
Procedure, shortened: as §1

[5] = tested on: LXRb homodimer (NR concentration 270 nM)
Procedure, shortened: as §1

[6] = tested on: PPARa:RXRa (NR concentration 270 nM, RXRa partner concentration 90 nM)
Procedure, shortened: as §1

[7] = tested on: PPARg:RXRa (NR concentration 180 nM, RXRa partner concentration 90 nM)
Procedure, shortened: as §1

[8] = tested on: PPARg:RXRa 270nM:90nM, anti-RXR (NR concentration 270 nM, RXRa partner concentration 90 nM)
Procedure, shortened: as §1

[9] = tested on: PPARg:RXRa 30nM:10nM, anti-RXR (NR concentration 30 nM, RXRa partner concentration 10 nM)
Procedure, shortened: as §1

[10] = tested on: PPARg:RXRa 90nM:30nM, anti-RXR (NR concentration 90 nM, RXRa partner concentration 30 nM)
Procedure, shortened: as §1

[11] = tested on: PPARg:RXRa DBDmut IVT, anti-RXR (DBD mutation: RXRa K156A/R161A, NR concentration 270 nM, RXRa partner concentration 90 nM)
Procedure, shortened: as §1

[12] = tested on: PPARg:RXRa IVT, anti-PPARg (NR concentration 270 nM, RXRa partner concentration 90 nM)
Procedure, shortened: as §1

[13] = tested on: PPARg DBDmut:RXRa IVT, anti-PPARg (DBD mutation: PPARg1 K132A/R137A, NR concentration 270 nM, RXRa partner concentration 90 nM)
Procedure, shortened: as §1

[14] = tested on: PPARg DBDmut IVT, anti-PPARg (DBD mutation: PPARg1 K132A/R137A, NR concentration 270 nM)
Procedure, shortened: as §1

[15] = tested on: PPARg homodimer (NR concentration 180 nM)
Procedure, shortened: as §1

[16] = tested on: PXR:RXRa (NR concentration 270 nM, RXRa partner concentration 90 nM)
Procedure, shortened: as §1

[17] = tested on: PXR homodimer (NR concentration 270 nM)
Procedure, shortened: as §1

[18] = tested on: RARa:RXR (NR concentration 270 nM, RXRa partner concentration 90 nM)
Procedure, shortened: as §1

[19] = tested on: RARa homodimer (NR concentration 270 nM)
Procedure, shortened: as §1

[20] = tested on: RARb:RXRa (NR concentration 270 nM, RXRa partner concentration 90 nM)
Procedure, shortened: as §1

| Sequence | PBM binding z-score [1] | PBM binding z-score [2] | PBM binding z-score [3] | PBM binding z-score [4] | PBM binding z-score [5] | PBM binding z-score [6] | PBM binding z-score [7] | PBM binding z-score [8] | PBM binding z-score [9] | PBM binding z-score [10] | PBM binding z-score [11] | PBM binding z-score [12] | PBM binding z-score [13] | PBM binding z-score [14] | PBM binding z-score [15] | PBM binding z-score [16] | PBM binding z-score [17] | PBM binding z-score [18] | PBM binding z-score [19] | PBM binding z-score [20] |
| --- | --- | --- | --- | --- | --- | --- | --- | --- | --- | --- | --- | --- | --- | --- | --- | --- | --- | --- | --- | --- |
| AGAATGAGGTTACCAAAGATCTGGGAAACGCTTG | 1.57 | 2.23 | -0.414 | 1.23 | -0.401 | 3.4 | 2.74 | 2.37 | 0.756 | 1.91 | 3.41 | 3.25 | 0.193 | 0.0654 | 0.163 | 0.907 | -0.203 | 1.77 | -0.536 | 1.98 |
| CGAACTAGGTCATTGACAGGACACTGAATAGTAA | 4.3 | 3 | 0.64 | 2.25 | 0.377 | 4.54 | 7.31 | 6.14 | 3.7 | 5.66 | 8.02 | 7.96 | 2 | 1.46 | 2.02 | 1.66 | 0.493 | 2.18 | 0.218 | 3.69 |
| GCTAGCTGGCCATTTGGGTCACTCAATGACGGGC | -0.265 | -0.387 | -0.995 | -0.164 | -1.15 | 0.689 | 0.205 | -0.0931 | -1 | -0.612 | 0.293 | 1.17 | -0.756 | -0.983 | -0.342 | -0.0667 | -0.751 | 0.365 | -1.31 | 0.859 |
| GTACCAAGGTGAATAGGACGTTGATGAGTAGGCG | 0.0663 | -0.214 | 0.103 | -0.344 | -0.664 | 0.537 | 1.07 | 0.126 | 0.338 | 0.55 | 1.26 | 1.93 | 0.467 | 0.284 | 0.583 | -0.246 | -0.00267 | -0.0237 | 0.381 | 1.14 |
| ATCGAAAGGTCGAGGTGAGTAGAGAGAAAGGGAA | 4.27 | 3.47 | 0.0492 | 2.46 | 0.462 | 4.49 | 3.29 | 3.59 | 1.45 | 2.36 | 0.416 | 2.34 | 1.55 | 0.427 | 1.76 | 2.19 | 0.327 | 3.31 | 1.21 | 4.11 |
| CCTTACGGGTCACGAGGTTATAGGACGACGAGCG | 6.8 | 4.66 | 0.193 | 3.75 | -0.117 | 5.93 | 7.51 | 6.72 | 3.51 | 5.65 | 4.3 | 5.38 | 1.39 | 0.939 | 1.95 | 4.53 | 0.176 | 5.99 | 1.17 | 4.56 |
| TAGCCTAGGTCAGTTCGGGCCAGTATACGCTATA | 1.39 | 0.745 | -0.272 | 0.551 | -0.0472 | 1.22 | 0.33 | 0.647 | -0.293 | 0.114 | 0.449 | 1.21 | -0.878 | -1.14 | -0.282 | 1.53 | -0.352 | 0.927 | -0.951 | 2.92 |
| CGTCCAAGGTTAGCAGGTCAGTGAAAGCGACGTG | 1.34 | 1.26 | -0.0811 | 0.92 | -0.45 | 2.44 | 1.18 | 2.08 | -0.171 | 1.04 | 2 | 2.5 | -0.8 | -0.782 | 1.06 | 1.18 | -0.346 | 2.01 | -0.223 | 3.08 |
| CCTTACGGGTCACTCCGGGTTATAGCATCGGAGT | 5.38 | 6.79 | 0.448 | 4.31 | 0.169 | 4.62 | 3.58 | 4.18 | 1.34 | 3.26 | 1.96 | 3.06 | 0.27 | -0.00571 | 1.92 | 4.6 | -0.199 | 3.88 | 0.188 | 3.37 |
